In all, about 310,000 compounds went through this assay and about 14,000 (4.5%) showed an effect of 50% or more. The effect is printed as a negative number. Many of the other results were omitted from the sample, so strong results are more common in it than they were.
target: human ether-à-go-go-related gene (hERG) potassium channel (human, UniProt Q12809); experiment: primary screen, population patch clamp on CHO cells stably expressing hERG; higher = less effect of the substance
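Also: peak tail current of the secondary pulse compared with the same well before compound.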

Sequence of human ether-à-go-go-related gene (hERG) potassium channel (Q12809 whole entry, looked up): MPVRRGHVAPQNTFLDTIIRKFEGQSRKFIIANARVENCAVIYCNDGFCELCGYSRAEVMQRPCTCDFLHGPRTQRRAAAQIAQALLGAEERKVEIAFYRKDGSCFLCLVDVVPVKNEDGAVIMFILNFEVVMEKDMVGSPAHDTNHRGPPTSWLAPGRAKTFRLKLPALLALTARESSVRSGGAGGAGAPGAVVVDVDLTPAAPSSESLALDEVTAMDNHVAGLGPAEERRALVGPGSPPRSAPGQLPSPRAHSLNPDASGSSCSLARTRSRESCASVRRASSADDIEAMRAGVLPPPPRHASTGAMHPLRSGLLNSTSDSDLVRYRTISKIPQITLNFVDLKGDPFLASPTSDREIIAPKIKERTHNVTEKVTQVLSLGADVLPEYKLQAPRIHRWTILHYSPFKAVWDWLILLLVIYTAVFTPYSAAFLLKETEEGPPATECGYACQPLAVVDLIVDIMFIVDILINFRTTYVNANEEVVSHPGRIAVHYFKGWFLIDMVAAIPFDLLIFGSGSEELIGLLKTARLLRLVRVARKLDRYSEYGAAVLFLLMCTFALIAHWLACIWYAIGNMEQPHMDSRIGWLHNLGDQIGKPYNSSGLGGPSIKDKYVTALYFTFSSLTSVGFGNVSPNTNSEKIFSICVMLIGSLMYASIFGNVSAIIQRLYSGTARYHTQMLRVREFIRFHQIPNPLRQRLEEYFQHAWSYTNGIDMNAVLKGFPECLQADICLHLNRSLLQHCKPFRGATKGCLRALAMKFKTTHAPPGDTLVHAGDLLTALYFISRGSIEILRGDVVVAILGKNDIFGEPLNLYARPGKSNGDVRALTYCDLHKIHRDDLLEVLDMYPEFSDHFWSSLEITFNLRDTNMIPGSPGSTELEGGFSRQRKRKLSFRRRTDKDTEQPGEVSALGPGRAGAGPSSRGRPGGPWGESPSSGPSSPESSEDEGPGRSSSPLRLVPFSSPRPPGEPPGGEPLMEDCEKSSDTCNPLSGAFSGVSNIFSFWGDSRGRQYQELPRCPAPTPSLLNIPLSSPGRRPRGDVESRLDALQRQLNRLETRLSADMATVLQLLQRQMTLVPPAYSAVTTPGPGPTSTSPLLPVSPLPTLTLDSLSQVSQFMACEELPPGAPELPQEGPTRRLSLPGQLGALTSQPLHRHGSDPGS

| SMILES | hERG current change (%, negative = inhibition) at 10uM [%] |
| --- | --- |
| CC(C)n1c(N2CCN(CC(=O)NCc3cccs3)CC2)nc2ccccc21 | -60.8 |
| Cc1cc(Br)ccc1SCC(=O)OCC(=O)N1CCN(C(=O)c2ccco2)CC1 | -66.8 |
| O=C(NCCC(=O)N1CCN(C(=O)c2ccco2)CC1)c1ccc(Br)cc1 | -28.6 |
| CC(C)C(=O)NNC(=O)c1c(O)c2ccccc2[nH]c1=O | 10.3 |
| CCOc1ccccc1CN1CCCC(CNC(=O)Cc2ccc(OC)cc2)C1 (stereo not shown) | -22.1 |
| O=C(NCCc1ccccc1)C(=O)NCC1CCCN1S(=O)(=O)c1cccs1 (stereo not shown) | -22.7 |
| COc1ccc(C(=O)NCC(=O)OCC(=O)NC(=O)c2ccc(C(C)(C)C)cc2)cc1OC | -23.7 |
| COc1ccc(OC)c(/C=N/NC(=O)c2ccc[n+](CC(=O)c3ccccc3)c2)c1 | 15.3 |
| N#CC1(NC(=O)COC(=O)c2cc([N+](=O)[O-])ccc2N2CCCC2)CCCCC1 | -29.8 |
| CCc1ccc(NC(=O)NCCN2CCN(c3ccc(OC)cc3)CC2)cc1 | -14.1 |
| COc1ccc(/C=C/C(=O)OCC(=O)Nc2c(C)cccc2C)cc1 | 12.5 |
| OCC(O)CN(c1ccccc1)c1ccccc1 (stereo not shown) | 2.58 |
| CC[n+]1c(/C=C2\C=C(C)CC(C)C2)sc2ccccc21.[I-] (stereo not shown) | 6.92 |
| NS(=O)(=O)c1ccc(CCNC(=O)CN2CCN(c3ccc(F)cc3)CC2)cc1 | -18.7 |
| CNS(=O)(=O)c1cc(O)c2c(S(=O)(=O)NC)cccc2c1 | 11 |
| O=C(NCC1CCCO1)c1c(O)c2cccc3c2n(c1=O)CC3 (stereo not shown) | 10.4 |
| COc1ccc(-n2ncc3c2CC(C)(C)CC3NC(=O)c2c(C)cc(=O)oc2C)cc1 (stereo not shown) | -51.1 |
| O=C(NCCN1CCOCC1)c1cccc(S(=O)(=O)Nc2ccc(Br)cc2)c1 | -20.4 |
| CC(C)(C)OC(=O)N1CCC(c2c(C(=O)N3CCN(C(=O)c4ccco4)CC3)cnn2-c2ccc(F)cc2)CC1 | -14.8 |
| O=C(c1ccc(F)cc1)N1CCCC(c2nc(-c3ccncc3)no2)C1 (stereo not shown) | -65.6 |
| Cc1onc(-c2ccccc2Cl)c1C(=O)N1CCN(c2ncccn2)CC1 | 2.45 |

| SMILES | hERG current change (%, negative = inhibition) at 10uM [%] |
| --- | --- |
| Cc1ccc(OCc2nc(-c3ccccn3)n[nH]2)cc1 | -15.7 |
| COc1cccc(CNC(=O)c2ccc(Cl)c(S(=O)(=O)N3CCOCC3)c2)c1 | -19.5 |
| N=c1c(C(=O)NCC2CCCO2)cc2c(=O)n3ccccc3nc2n1Cc1ccco1 (stereo not shown) | -78.7 |
| COc1cc(OC)cc(C(=O)Oc2c(CN3CCOCC3)cc(Cl)c3cccnc23)c1 | -15.5 |
| COc1cc(NC(=O)CN2CCCCCC2)cc(OC)c1 | 5.28 |
| COc1cccc(OC)c1OCCN1CCN(C(=O)c2ccco2)CC1.Cl | -16.2 |
| O=C(c1cccs1)N1CCCC(c2nc3c(nnn3Cc3c(Cl)cccc3Cl)c(=O)[nH]2)C1 (stereo not shown) | -46.9 |
| C#CC[N+]1(CC#Cc2ccccc2)CCCC1.[I-] | -1.53 |
| COc1ccc(S(=O)(=O)N2CCC(C(=O)c3ccc4c(c3)OCCO4)CC2)cc1 | -6.76 |
| Cn1ncc([N+](=O)[O-])c1C(=O)N/N=C/c1ccc(F)cc1 | -9.05 |
| Cc1c(NC(=O)c2ccco2)cccc1C(=O)NN1C(=O)c2ccccc2C1=O | 16.4 |
| COc1cccc(CN(C)C(=O)c2cc(COc3ccc(-n4cncn4)cc3)on2)c1 | -79.9 |
| COc1ccccc1CNC(=O)COC(=O)c1cc(=O)[nH]c2ccccc12 | 1.03 |
| CCOC(=O)COc1ccc(N)cc1CC(NC(C)=O)(C(=O)OCC)C(=O)OCC | -72.7 |
| Cl.c1ccc(CCNCc2cccnc2)cc1 | -0.175 |
| COc1ccc(F)cc1S(=O)(=O)Nc1ccc2c(c1)OCO2 | 6.15 |
| CC(Nc1ccccc1CO)C(=O)Nc1cccc(Cl)c1Cl (stereo not shown) | 5.35 |
| N#Cc1ccc(-c2csc(NNC(=O)c3ccccc3)n2)cc1 | 0.0899 |
| CCCCC(=O)N/N=C/c1c(O)n(CCc2ccccc2)c(=O)[nH]c1=O | 18.3 |
| COc1ccc(-c2nc3ccccc3c(=O)n2CCOc2ccccc2C)cc1 | 21 |
| Cc1cccc(-n2ccnc2SCC(=O)Nc2ccc3c(c2)OCCO3)c1 | -14 |

| SMILES | hERG current change (%, negative = inhibition) at 10uM [%] |
| --- | --- |
| O=c1cc(-c2ccccc2)[nH]c2ccccc12 | -11.4 |
| COc1ccc(Cc2noc(CN3CCN(C4CCc5ccccc5C4)CC3)n2)cc1OC (stereo not shown) | -68.8 |
| CCC(=O)N1CCN(c2ccc(Cl)cc2NC(=S)NC(=O)c2ccco2)CC1 | -0.88 |
| Cc1cc(Cl)ccc1C(=O)C1CCCN(C(=O)c2cc(C(C)C)no2)C1 (stereo not shown) | -22.7 |
| O=C(Nc1nc(-c2cc(Cl)sc2Cl)cs1)c1ccc(Br)s1 | -6.05 |
| COc1cccc(CNC(=O)C2CCCN(c3cnccn3)C2)c1 (stereo not shown) | -14.4 |
| CCCN1C2CCCC1CC(NC(=S)Nc1cc(C)cc(C)c1)C2 (stereo not shown) | -83.7 |
| COc1ccccc1-n1cnnc1SC1CCOC1=O (stereo not shown) | 4.66 |
| CC[n+]1c(/C=C/C=C/N(C(C)=O)c2ccccc2)sc2ccccc21.[I-] | -69.8 |
| COC(=O)Cn1c2ccc(C)cc2c2nc(C)sc21 | -7.39 |
| CCOc1ccc(S(=O)(=O)NC(C)C(=O)NCc2ccc3c(c2)OCO3)cc1 (stereo not shown) | 2.83 |
| O=C(Nc1ccc([N+](=O)[O-])cc1)Nc1ccc2c(c1)OCCO2 | 24.6 |
| Cc1ccc(S(=O)(=O)NC(C)c2ccccc2)cc1[N+](=O)[O-] (stereo not shown) | 9.16 |
| Cc1ccc2nc(-c3cccnc3)c(NC3CCCC3)n2c1 | -19.7 |
| Cn1c(=O)c2sccc2n2c(CCCC(=O)N3CCN(c4ccccn4)CC3)nnc12 | -11.1 |
| Nc1nc(CSc2ccccn2)nc(Nc2ccccc2)n1 | 1.81 |
| CCN1CCN(CC(=O)N2N=CCC2c2ccccc2)CC1 (stereo not shown) | 3.12 |
| COCCn1c(SCC(=O)NC2CCCC2)nnc1C(C)C | 22.6 |
| CCOC(=O)c1ccc(NC(=O)CC2C(=O)N(c3ccccc3)C(=O)N2CCCOC)cc1 (stereo not shown) | -4.49 |
| CCC1CCCCN1CCCNC(=O)c1cc2c(Cl)nc3ccccc3c2s1 (stereo not shown) | -76.6 |
| Cc1ccccc1OC1C(=O)N(CC2CCCO2)C1c1ccc2c(c1)OCO2 (stereo not shown) | -55.8 |

| SMILES | hERG current change (%, negative = inhibition) at 10uM [%] |
| --- | --- |
| COc1cccc(C(=O)Nc2ccc3nc4n(c(=O)c3c2)CCCC4)c1 | -62.9 |
| CCCn1ncc(CN2CCN(CCc3ccccc3)C(CCO)C2)c1C (stereo not shown) | -46.9 |
| Cc1c(C(=O)N2CCN(c3ccccc3)CC2)sc2ncnc(N3CCN(c4ccccn4)CC3)c12 | -35.1 |
| CCOC(=O)c1c(C)n(C)c2ccc(OC(C)C(=O)OC)cc12 (stereo not shown) | -10 |
| Cc1nc2ccccc2c2oc(C(=O)N3CCN(c4ccc([N+](=O)[O-])cc4)CC3)cc12 | -9.45 |
| COc1ccc(C(CNC(=O)COc2ccccc2C)N2CCCCC2)cc1 (stereo not shown) | -20.7 |
| CCC1(Cc2ccccc2)NC(=O)c2ccccc2O1 (stereo not shown) | 2.36 |
| Nc1nc(CSCc2ccccc2)nc(N2CCOCC2)n1 | -10.2 |
| CC1CN(CC(O)COc2ccc(C(C)C)cc2)CC(C)O1.Cl (stereo not shown) | -14.3 |
| CCCCCC(=O)Nc1cccc2ccccc12 | -2.38 |
| COC(=O)C(C)N=Cc1ccccc1 (stereo not shown) | 12.9 |
| CCN(CC(=O)NC(=O)NC1CCCCC1)Cc1nc2ccccc2c(=O)[nH]1 | -8.1 |
| Clc1ccc(OCCn2ccnc2)c(Cl)c1 | -18.9 |
| COC(=O)C1=C(N)Oc2cc(C)n(CCc3ccccc3)c(=O)c2C1c1cccnc1 (stereo not shown) | -25.9 |
| CC1CCN(CC(O)COCCC23CC4CC(CC(C4)C2)C3)CC1.Cl (stereo not shown) | -51.5 |
| CCOc1cc2[nH]c(=S)n(CCCN(CC)CC)c(=O)c2cc1OCC | -29.6 |
| OCCC1CN(Cc2cccn2-c2ncccn2)CCN1Cc1ccccc1 (stereo not shown) | -64.2 |
| Cc1c(CCO)c(=O)n(C)n1C(=O)c1ccc(F)cc1 | 2.6 |
| COCCn1c(SCC(=O)N2CC(=O)Nc3ccccc32)nc2ccccc2c1=O | -26.9 |
